# Experimental data taken from the supplement of paper PMC10105736.
# A number with no mark means an inactive call.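 Rule for the calls: active = MAPPIT score above the 99th percentile of random reference set scores in the same batch; inactive = at or below it.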
# B1: CycG (protein)
# chain: MSVPVRYSSAAAEYAAEVDCELESTLQQQQQLHLQQQYEQYQHYQYQREQDIAYYCQLQAARQQEQLMQQRTSMSSSVMPGLALPQDHQDHPAALLNGPHNNNIGLAMDAHSINAILVDDEQPSTSAQAAAAAAASAGGSAGAGSGSGLGGAIGGGKLANGINRNAEMPTDWMRIADEGRYGTPGAAGLEYQKYEQQQQLEDLAESEAGAVGGASNNNGESSSSLKKLEDQLHALTSDELYETLKEYDVLQDKFHTVLLLPKESRREVTAGGRDGSAYVLRCLKMWYELPSDVLFSAMSLVDRFLDRMAVKPKHMACMSVASFHLAIKQLDLKPIPAEDLVTISQCGCTAGDLERMAGVIANKLGVQMGHAPITSVSYLRIYYALFRNLAKEIGGDFFKFYQQLIKLEELENRLEILMCDVKTTVITPSTLALVLICLHLDFHIKESYTRGSPELKHVFEYILFLQQYMRIPDRVFTCGFSIVSGILSHYNGQNKAPYKQRLVWKLSSRTLRVLRPINRFSSDLPTIEEGIPNALDDGLRSRTESISSEEEEDWPTSPIIPIFEQC
# B2: Arr1 (protein)
# chain: MVVNFKVFKKCSPNNMITLYMNRRDFVDSVTQVEPIDGIIVLDDEYVRQNRKIFVQLVCNFRYGREDDEMIGLRFQKELTLVSQQVCPPQKQDIQLTKMQERLLKKLGSNAYPFVMQMPPSSPASVVLQQKASDESQPCGVQYFVKIFTGDSDCDRSHRRSTINLGIRKVQYAPTKQGIQPCTVVRKDFLLSPGELELEVTLDKQLYHHGEKISVNICVRNNSNKVVKKIKAMVQQGVDVVLFQNGQFRNTIAFMETSEGCPLNPGSSLQKVMYLVPTLVANCDRAGIAVEGDIKRKDTALASTTLIASQDARDAFGIIVSYAVKVKLFLGALGGELCAELPFILMHPKPSRKAQLEAEGSIEA
# B3: Sod3 (protein)
# chain: MMQYLVVSLALCATICSAAQTRNMPIQAIAYLIGPVQSDNTQVKGNVTFTQNDCGQNVHVRVQLEGLKEGKHGFHIHEKGDLTNGCISMGAHYNPDKVDHGGPDHEVRHVGDLGNLEANSTGIIDVTYTDQVITLTGKLGIIGRGVVVHELEDDLGLGNHTDSKKTGNAGGRIACGVIGIK
# B4: Edg78E (protein)
# chain: MYKYLFCLALIGCACADNINKDAQIRSFQNDATDAEGNYQYAYETSNGIQIQEAGNANGARGAVAYVSPEGEHISLTYTADEEGYHPVGDHLPTPPPVPAYVLRALEYIRTHPPAPAQKEQQ
# B5: osk (protein)
# chain: MAAVTSEFPSKPISYTSTNTSAKTYYLKSVKKRVTTCFQQLRDKLQSSGSFRKSSSSCLNQIFVRSDFSACGERFRKIFKSARKTELPELWKVPLVAHELTSRQSSQQLQVVARLFSSTQISTKEITYNSNSNTSENNMTIIESNYISVREEYPDIDSEVRAILLSHAQNGITISSIKSEYRKLTGNPFPLHDNVTDFLLTIPNVTAECSESGKRIFNLKASLKNGHLLDMVLNQKERTSDYSSGAPSLENIPRAPPRYWKNPFKRRALSQLNTSPRTVPKITDEKTKDIATRPVSLHQMANEAAESNWCYQDNWKHLNNFYQQASVNAPKMPVPINIYSPDAPEEPINLAPPGHQPSCRTQSQKTEPTENRHLGIFVHPFNGMNIMKRRHEMTPTPTILTSGTYNDSLLTINSDYDAYLLDFPLMGDDFMLYLARMELKCRFRRHERVLQSGLCVSGLTINGARNRLKRVQLPEGTQIIVNIGSVDIMRGKPLVQIEHDFRLLIKEMHNMRLVPILTNLAPLGNYCHDKVLCDKIYRFNKFIRSECCHLKVIDIHSCLINERGVVRFDCFQASPRQVTGSKEPYLFWNKIGRQRVLQVIETSLEY
# B6: mRpL52 (protein)
# chain: MLKITKICLASSATSTAQRSIALTAPRAIDQKWRAAKGLPENPNAFGPLTNLPDYTYLDGRPTPLGANQKRRLIKQQEIATRIVELSGELEFAKQRHERLKANAESEKQRLIRSKLKPKGHFLLKK
# B7: Sry-alpha (protein)
# chain: MEQLLAQLHTCSELIAEGYSSTGNIGWLNEFCATFLDFASDLKARLPEVAPSGANLDVETIFLCLTQVVTCITHLERTISMEAPHMTRQHFLDRLDWCLRRLLVSLTQLEGNVTPVKNLEDHSFVELMDLALDHLDDYMEKLAQQRNNSLHILEESFTEDTYQLASIVNHIVRHALAFANVAIHSDKKALTALCETLLAECATFHEEAGEPNSGHRKLEALSLERALYALESFLNEALLHLLFVSLIDLENASVEKLKDALQRDPAGAQELISAFDTNMDRIQQIGVLAIAFSQDIKTKTIVRSCLASLESLDACIVPALQLPESTSSAHHAEVLQEHFNQELLIFRNVIHEIIDSCSLINNYLDMLGERIHVQDKSHLKLIVQRGGVVVDHFRLPVNYSGLSEDGKRVHKDLILILRECQAVVNLDVPVDPKRIVKRLKILYSVLAKLRDLICRDNLEPDSSVASEAQVPSSATRTFVRSSRSFGKRHRSFVKQTGNCSVFGPQDSLAESGHSESDLISFQITEILRLD
# B8: Cdlc2 (protein)
# chain: MSDRKAVIKNADMSEEMQQDAVDCATQALEKYNIEKDIAAFIKKEFDKKYNPTWHCIVGRNFGSYVTHETRHFIYFYLGQVAILLFKSG
# Columns and labels:
# Assay in all cases: MAPPIT interaction score (arbitrary units); higher = stronger binary interaction signal, active = hit call of the paper
# CG12307 = conditions: MAPPIT configuration: N-C; pair source set: screen_3
# CG5151 = conditions: MAPPIT configuration: N-N; pair source set: Curagen_high_conf
# Npl4 = conditions: MAPPIT configuration: N-N; pair source set: Finley_Y2H
# PAN3 = conditions: MAPPIT configuration: N-N; pair source set: Finley_Y2H
# Sxl = conditions: MAPPIT configuration: N-N; pair source set: Finley_Y2H
# mxt = conditions: MAPPIT configuration: N-N; pair source set: screen_1
# CG12155 = conditions: MAPPIT configuration: N-N; pair source set: Lit-BS-16
# Ravus = conditions: MAPPIT configuration: N-N; pair source set: screen_1
# CG11961 = conditions: MAPPIT configuration: N-N; pair source set: Lit-BS-16
# CG12607 = conditions: MAPPIT configuration: N-N; pair source set: Lit-BS-16
# noc = conditions: MAPPIT configuration: N-N; pair source set: Curagen_high_conf
# CG12112 = conditions: MAPPIT configuration: N-N; pair source set: RRS
# CG30324 = conditions: MAPPIT configuration: N-C; pair source set: screen_3
# en = conditions: MAPPIT configuration: N-C; pair source set: screen_4
# CG12268 = conditions: MAPPIT configuration: N-N; pair source set: DPIM
# mub = conditions: MAPPIT configuration: N-N; pair source set: DPIM
# CG12253 = conditions: MAPPIT configuration: N-C; pair source set: screen_3
# Hsp70Aa = conditions: MAPPIT configuration: N-N; pair source set: Lit-BS-16
# CG11983 = conditions: MAPPIT configuration: N-N; pair source set: screen_1
# 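Note: HEK293T cells with Epo stimulation, STAT-responsive firefly luciferase reporter, fold induction versus unstimulated cells divided by the larger fold induction of two negative controls lacking either bait or prey.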
binder,measurement,setting,value
B1,MAPPIT interaction score,CG12307,0.375
same,MAPPIT interaction score,CG5151,0.112
same,MAPPIT interaction score,Npl4,3.83 (active)
same,MAPPIT interaction score,PAN3,0.781
same,MAPPIT interaction score,Sxl,1.86
same,MAPPIT interaction score,mxt,-0.277
B2,MAPPIT interaction score,CG12155,0.0379
same,MAPPIT interaction score,Ravus,0.0915
B3,MAPPIT interaction score,CG11961,-0.0996
same,MAPPIT interaction score,CG12607,0.262
same,MAPPIT interaction score,noc,0.249
B4,MAPPIT interaction score,CG12112,2.76 (active)
B5,MAPPIT interaction score,CG12307,2.35
same,MAPPIT interaction score,CG30324,0.362
same,MAPPIT interaction score,en,0.844
B6,MAPPIT interaction score,CG12268,-0.169
same,MAPPIT interaction score,mub,0.103
B7,MAPPIT interaction score,CG12253,0.332
same,MAPPIT interaction score,Hsp70Aa,3.5 (active)
B8,MAPPIT interaction score,CG11983,4.18 (active)
